In all, about 68,000 sequences were measured (“fluorescence intensity (a.u.)”: median about 9,100, highest 2% from about 16,000 on). Shown is part of a subset that was picked to be rich in the highest values.
molecular target: OsWRKY34 (Oryza sativa, UniProt Q0JBA9 1-250); assay: protein-binding microarray (RPBM); PBS, 2% BSA, 51.3 ng/ul salmon testes DNA, 50 uM zinc acetate, 200 nM TF, 25 C, 1 h; high values mean tight binding; conditions: protein: recombinant; tags: N-terminal polyhistidine and DsRed monomer fusion (pET32a); label: CyDye5-dUTP incorporated in the synthesized complementary strand; 3' TTTTT single-stranded linker to array surface; dsDNA, one strand shown
Sequence (Q0JBA9 entry or part of it): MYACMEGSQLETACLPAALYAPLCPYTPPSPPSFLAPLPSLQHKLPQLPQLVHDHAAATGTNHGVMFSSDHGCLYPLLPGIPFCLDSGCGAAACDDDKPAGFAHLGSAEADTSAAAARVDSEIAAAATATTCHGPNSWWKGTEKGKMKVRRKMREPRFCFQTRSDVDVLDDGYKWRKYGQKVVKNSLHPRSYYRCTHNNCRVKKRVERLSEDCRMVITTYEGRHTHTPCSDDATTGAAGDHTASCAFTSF
In short: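 The binding signal is fluorescence intensity per array feature (arbitrary units). Readings came from an Axon 4000B scanner after a washed, 2% BSA-blocked, double-stranded custom Agilent array had been incubated for 1 h at 25 °C with 200 nM protein and 50 µM zinc acetate. The protein was a Ni–NTA-purified transcription factor fused N-terminally to polyhistidine and DsRed, expressed in E. coli BL21-CodonPlus.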

Sequence | binding signal
AGGAGAGGGGTTTACTCGGTTGAGGATTTTCTTGTTCTCACGGAGTCACCTAGTGCAG | 8180 fluorescence intensity (a.u.)
CGGGTTTGATTTGATTTGATTTTGATTTTGATTTGCTTCTCGGAGTCACCTAGTGCAG | 8190 fluorescence intensity (a.u.)
ATTTGACGCCGTTACTTTTTTTAAAAATGTTTGGCCGTTCCGGAGTCACCTAGTGCAG | 8270 fluorescence intensity (a.u.)
TTCTTTCCTTACGATTTTTGCTCCTGCTCTAGTTCTTGTTCGGAGTCACCTAGTGCAG | 8140 fluorescence intensity (a.u.)
TTGACGCCGTTGACTTTTTAAAAAATATTTGACCGTTCTTCGGAGTCACCTAGTGCAG | 37100 fluorescence intensity (a.u.)
ACTATTACTTCTATTTTCTAGTATTTTTTTTTGTTTCTCTCGGAGTCACCTAGTGCAG | 13500 fluorescence intensity (a.u.)
ATGTATAACACTGTTGACTTTTTAAGATATATTTGATCATCGGAGTCACCTAGTGCAG | 15900 fluorescence intensity (a.u.)
CTCGCCTGACCCTGTCAAACGCCGGGCCGCGGACCCCGCCCGGAGTCACCTAGTGCAG | 8970 fluorescence intensity (a.u.)
AGGAGAGAAAGGAAGGTGGTGTGGGTGGTTGGTGGTGGTGCGGAGTCACCTAGTGCAG | 10300 fluorescence intensity (a.u.)
TTTTGTCCTTCAACCTGTTGAAGTTGTTTTCAGTTGTTCACGGAGTCACCTAGTGCAG | 11600 fluorescence intensity (a.u.)
ATTCTGATTGGGTGTGGTTGGTTTGATTTTCTGTTAAGCACGGAGTCACCTAGTGCAG | 11700 fluorescence intensity (a.u.)
GTTGACTCGCACTTTTTGTAATTATGTGTTACATGGTTTCCGGAGTCACCTAGTGCAG | 8810 fluorescence intensity (a.u.)
GCGGAGGTGGTGGTGGCCTTGGAGGAGGTGGCGGCGGAGGCGGAGTCACCTAGTGCAG | 14300 fluorescence intensity (a.u.)
TCCAACTCACTTATCTCGTTTTCCGCGCACACGTTTTTTACGGAGTCACCTAGTGCAG | 16500 fluorescence intensity (a.u.)
CCTCCGTTTCAAAATATTTGACACCGTTGACTTTTTAGTACGGAGTCACCTAGTGCAG | 14100 fluorescence intensity (a.u.)
TATATGTTTGGCGCTCAAAACCTAATAGTAGTTCTTATGTCGGAGTCACCTAGTGCAG | 8300 fluorescence intensity (a.u.)
GTAGCATGCTTCTATCCTGTCCCGGTGTTTGTCGTACATTCGGAGTCACCTAGTGCAG | 10200 fluorescence intensity (a.u.)
GTGTGTTGGAGCTGCCGGTGTGTGGGTGGGGTTATTTTTTCGGAGTCACCTAGTGCAG | 25100 fluorescence intensity (a.u.)
TAAGGTTTCTTCTGGGATCATTACATATACCTATATGGTTCGGAGTCACCTAGTGCAG | 8100 fluorescence intensity (a.u.)
CGTATCTGCTCTGTTTTTCATCTCCTGTCATTTGTCTAAACGGAGTCACCTAGTGCAG | 18500 fluorescence intensity (a.u.)
TTCCTTTTTTTATGCAACTTTGACAAGCCTAATAGATATACGGAGTCACCTAGTGCAG | 8500 fluorescence intensity (a.u.)

Sequence | binding signal
AGATACATACGCCCACCCGCCGCGCCCACTTCCGTCCAAACGGAGTCACCTAGTGCAG | 8490 fluorescence intensity (a.u.)
GACGTGTTTGGTCTTCGGTTCGGTGGGTCTCAAGTTCTGACGGAGTCACCTAGTGCAG | 19400 fluorescence intensity (a.u.)
CCCGTCGATCCACCGCGGGGACAAGCTCTAGATCTCTCTCCGGAGTCACCTAGTGCAG | 8440 fluorescence intensity (a.u.)
GCGGGGTTGATTTCTGACTGAGATTTTGTTTTTCTTTTCTCGGAGTCACCTAGTGCAG | 14000 fluorescence intensity (a.u.)
GTTCTGGTTGGGATCGATTTCTTCTTCCCCTTTGTTGCTTCGGAGTCACCTAGTGCAG | 9700 fluorescence intensity (a.u.)
GACATAAGTTTATTATCTATATCCATAGTACGTTTAATCCCGGAGTCACCTAGTGCAG | 10100 fluorescence intensity (a.u.)
CGTCCGGCCGCGAAACCGAGCCTTCTGACCACCGCCGAAACGGAGTCACCTAGTGCAG | 8050 fluorescence intensity (a.u.)
GCGCCCACGAACCTTGTCTTCAAGCAATCCCACACTTCCTCGGAGTCACCTAGTGCAG | 9490 fluorescence intensity (a.u.)
CCGGTCGTTTCCCGTATTGTTGGCATATATGTACACGGAGCGGAGTCACCTAGTGCAG | 8030 fluorescence intensity (a.u.)
CCCCAAAATTTTTCACCATGTCACATCAAACGTTTGAACACGGAGTCACCTAGTGCAG | 8490 fluorescence intensity (a.u.)
AATCTCCGTGGCGAGGGTGGGGTCGGAGGTGGTCATGTCGCGGAGTCACCTAGTGCAG | 9290 fluorescence intensity (a.u.)
ACCATCTTATTTAACGTAAAATATTTAATTTTCATTTTTACGGAGTCACCTAGTGCAG | 8480 fluorescence intensity (a.u.)
CTTAGCTCGTATGTAGACTTTTGATGGCTTAATCCTATTTCGGAGTCACCTAGTGCAG | 8550 fluorescence intensity (a.u.)
TATATCTCGTGGTTTGTGGGTTCTTTTCACTTGTTCAGTGCGGAGTCACCTAGTGCAG | 14000 fluorescence intensity (a.u.)
GGCAACCACCTCAATTATTATTCCATTCCCTACCACCACTCGGAGTCACCTAGTGCAG | 9980 fluorescence intensity (a.u.)
CAGTTTGAGTTTTTGTTAGTTATTTCGTTTATTTTTTTTTCGGAGTCACCTAGTGCAG | 12300 fluorescence intensity (a.u.)
GACGTGGCTATGGGTGGGCGTTGCGAGCCGGCATTTTATACGGAGTCACCTAGTGCAG | 16400 fluorescence intensity (a.u.)
CTCTATTCGTTTTTCATATTATAAGTCGTTTGACGTTTTTCGGAGTCACCTAGTGCAG | 9170 fluorescence intensity (a.u.)
TCTATTGGGGCGGGGTGTGGTAAGGAAATTACAGTTTGCACGGAGTCACCTAGTGCAG | 17700 fluorescence intensity (a.u.)
ATGACCGGCCACCACCATTGCCACCGGCCGATCTCCTCTTCGGAGTCACCTAGTGCAG | 9360 fluorescence intensity (a.u.)
TGCGTGTTGTGTGTGTGGGTGATCTTTGGCGCGCCTCGTCCGGAGTCACCTAGTGCAG | 8120 fluorescence intensity (a.u.)

Sequence | binding signal
TATTTGACTTCCGGCTTTTGTTTCCTTGATACTTTACTCTCGGAGTCACCTAGTGCAG | 9780 fluorescence intensity (a.u.)
CGCTTTCCTCTGTTTCTCCGCCGCGCTCGTTCGTCGTCTCCGGAGTCACCTAGTGCAG | 21400 fluorescence intensity (a.u.)
GCTACATCAGCGGCGGAGGTGGAGGTGGAGGGGTAAGGTGCGGAGTCACCTAGTGCAG | 11600 fluorescence intensity (a.u.)
CTTAACGGCCCATTTATCTTGTCTCTCTGGCCCACCTGCACGGAGTCACCTAGTGCAG | 12300 fluorescence intensity (a.u.)
ATTTTGATTAGTGCGTTTGATTAGTGGTGTTTATTATGTCCGGAGTCACCTAGTGCAG | 9410 fluorescence intensity (a.u.)
TCCAACTTGGGGAGGGAGGGCCGTTTCAGCTCGGGCTTTTCGGAGTCACCTAGTGCAG | 17200 fluorescence intensity (a.u.)
AGAATTACTGCTGCTTTATTTACTTTTCTTCCATTGGTTTCGGAGTCACCTAGTGCAG | 13000 fluorescence intensity (a.u.)
ATCTCTTTTGCATTTGTTCGTCCCTTTCGTTTTCAACTTGCGGAGTCACCTAGTGCAG | 9290 fluorescence intensity (a.u.)
ATCCCGTTGCGTCCCATTTTCCTCGCCCTCGTCGCTAGTTCGGAGTCACCTAGTGCAG | 11200 fluorescence intensity (a.u.)
GCTTTTCTCTTCCTTTTCGCTCGCTCTCAAGGCCCATAACCGGAGTCACCTAGTGCAG | 9530 fluorescence intensity (a.u.)
GTAATGGCATATTTGCAATTATCCCTTTGTTTATTTATTTCGGAGTCACCTAGTGCAG | 8510 fluorescence intensity (a.u.)
CCCCAATGAATCATAGGCTCAACCTGCTCCTGCTGCAACACGGAGTCACCTAGTGCAG | 8040 fluorescence intensity (a.u.)
ACGTGTACGGCGCGGGGTGGAGGTGAGGGGTGGTGGGGCCCGGAGTCACCTAGTGCAG | 18000 fluorescence intensity (a.u.)
TGCATTTCAATTCAAATTTAAGTTGATTCGTTGACTTGTTCGGAGTCACCTAGTGCAG | 10100 fluorescence intensity (a.u.)
TTGTGCTGGTTTTGGTTTTGGTTTTGGGTTGCATGTATGTCGGAGTCACCTAGTGCAG | 9790 fluorescence intensity (a.u.)
TTCCTGTTCCTGCAAGAAAACGCTCATCCTCTTGCTTTTTCGGAGTCACCTAGTGCAG | 9650 fluorescence intensity (a.u.)
ATTAATTCTGTTTTTTTCAAGTCTCTCTCGCTCTCGCTCCCGGAGTCACCTAGTGCAG | 8820 fluorescence intensity (a.u.)
GATAGTGTCCCACGCATGCGTCCACGAGTCCTCGACGCAACGGAGTCACCTAGTGCAG | 9120 fluorescence intensity (a.u.)
GCGGGTGGGTCTAGAGATTTTTTTTATTTGTTAATTGGATCGGAGTCACCTAGTGCAG | 10400 fluorescence intensity (a.u.)
TGGTTCGCTCGGTGGGTGGTGGTGGTTCTGTGAGCCCGCGCGGAGTCACCTAGTGCAG | 18400 fluorescence intensity (a.u.)
GGAGGTGGTGGCGCTGCCTCGGGGCCCCTCGCCTGGGAGGCGGAGTCACCTAGTGCAG | 9800 fluorescence intensity (a.u.)

Sequence | binding signal
AAGGGGATCGGAGATGCCGCTGGGCAAGTACTACTGCGACCGGAGTCACCTAGTGCAG | 29900 fluorescence intensity (a.u.)
AGTCTTGAAGACTGAGGCAAAGTCTGTTATCTTAATCGATCGGAGTCACCTAGTGCAG | 9140 fluorescence intensity (a.u.)
ATATTTCCTGTTTGCTCTGTGTTTTCTTCCACCTTCCATTCGGAGTCACCTAGTGCAG | 9830 fluorescence intensity (a.u.)
CTCCCTCCATCCCAAAATGTTTGACGCCGTTGACTTTTTACGGAGTCACCTAGTGCAG | 15900 fluorescence intensity (a.u.)
GGCTTTTATGGGGCGGGCTTTCTTTGGTCAATGGTCACTACGGAGTCACCTAGTGCAG | 32200 fluorescence intensity (a.u.)
CATCTTCGCAGCAACTCAGTCATCAGCCCATAGCCATTTACGGAGTCACCTAGTGCAG | 8950 fluorescence intensity (a.u.)
ACCAGTTAATGTACATTTGCAATTATATTTTGTTATTTTTCGGAGTCACCTAGTGCAG | 8230 fluorescence intensity (a.u.)
GCGGCGGTGGGGATGGGGATAGGGCGGCGGCGGCGGATGGCGGAGTCACCTAGTGCAG | 13600 fluorescence intensity (a.u.)
GAAGTTAGGGTTTGAGGGTTTGGTTCCGGAGGGTAGGGTCCGGAGTCACCTAGTGCAG | 9850 fluorescence intensity (a.u.)
TCCTCTGGCTTTCTTTTCCCATTTCGTCTCTTGTTTGTTTCGGAGTCACCTAGTGCAG | 9160 fluorescence intensity (a.u.)
GTCCAAGTTTGCCTTTCTCACTGGGGAGCGGGTGGGCTGTCGGAGTCACCTAGTGCAG | 21000 fluorescence intensity (a.u.)
TGCTTAGTTGCCCTACAACCTTTTTACAGGCTATATTTATCGGAGTCACCTAGTGCAG | 8110 fluorescence intensity (a.u.)
GGTGAGTTCTTGATTTGGGCGTGGAGCTTTTTTTCTTGGTCGGAGTCACCTAGTGCAG | 8170 fluorescence intensity (a.u.)
CTTTCTTGCAATTTTGGTCTTCTTTCCTTTTGATTTGGTTCGGAGTCACCTAGTGCAG | 9200 fluorescence intensity (a.u.)
AGATTCGTGTAGACCCATTGTCTGGCAGCGGCGATCGTCCCGGAGTCACCTAGTGCAG | 8040 fluorescence intensity (a.u.)
GGGCCTAGTTTTTCCAGGTAAAGTTGACCAAAAGTCTTCACGGAGTCACCTAGTGCAG | 8890 fluorescence intensity (a.u.)
CACTAGGTGAGCAATTTTGTTACCACGTCCATGTGCTGATCGGAGTCACCTAGTGCAG | 8810 fluorescence intensity (a.u.)
AGATTATTTTGCTCGATTTTGAATTTTTCATGCATCCGTCCGGAGTCACCTAGTGCAG | 9150 fluorescence intensity (a.u.)
GACTTTTTAGCACATTTTTGACCGTTCATCTTATTCAAAACGGAGTCACCTAGTGCAG | 8780 fluorescence intensity (a.u.)
GCTATGTAATGTCCCATCCGTGCTGTATAGTTTGGGTTTTCGGAGTCACCTAGTGCAG | 17200 fluorescence intensity (a.u.)
GCCATATTATTTTTCCTTTGTCCTAATTAATGTTAGAAATCGGAGTCACCTAGTGCAG | 9440 fluorescence intensity (a.u.)
